To fix the notation:
B1: PhoQ; a variant is named by its letters at X, in order, P23837 (parent)
chain: MKKLLRLFFPLSLRVRFLLATAAVVLVLSLAYGMVALIGYSVSFDKTTFRLLRGESNLFYTLAKWENNKLHVELPENIDKQSPTMTLIYDENGQLLWAQRDVPWLMKMIQPDWLKSNGFHEIEADVNDTSLLLSGDHSIQQQLQEVREDDDDAEMTHSVAVNVYPATSRMPKLTIVVVDTIPVELKSSYMVWSWFIYVLSANLLLVIPLLWVAAWWSLRPIEALAKEVRELEEHNRELLNPATTRELTSLVRNLNRLLKSERERYDKYRTTLTDLTHSLKTPLXXLQXXLRSLRSEKMSVSDAEPVMLEQISRISQQIGYYLHRASMRGGTLLSRELHPVAPLLDNLTSALNKVYQRKGVNISLDISPEISFVGEQNDFVEVMGNVLDNACKYCLEFVEISARQTDEHLYIVVEDDGPGIPLSKREVIFDRGQRVDTLRPGQGVGLAVAREITEQYEGKIVAGESMLGGARMEVIFGRQHSAPKDE

Here are results for 153 variants from a collection of fitness landscapes (doi:10.1126/science.1257360).

Over roughly 140,000 sequences, “enrichment ratio after two sorts for PhoP signalling” has its median near 0; the highest 2% begin near 11. The sample as a whole holds a higher share of the highest values than the screen did.

This test covers variants of B1. Put plainly: enrichment ratio after two sorts for PhoP signalling (ratio (wild type AVST 3.29)); higher = more functional. As to conditions: with PhoP (E. coli).
As to PFSV, the enrichment ratio was at most 0.25.

With NIRV, the enrichment ratio was at most 0.25.

In the case of ALCE, the enrichment ratio came out at 16.1.

On to ALVE, for which the enrichment ratio is at most 0.25.

With LLCQ, the enrichment ratio was at most 0.25.

ALCI: the enrichment ratio came out at 9.33.

As to ALCQ, the enrichment ratio is 13.8.

In the case of ALQP, the enrichment ratio is at most 0.25.

In the case of FDQC, the enrichment ratio was at most 0.25.

For HRRK, the enrichment ratio is at most 0.25.

On to GSPQ, for which the enrichment ratio is at most 0.25.

With QKFG, the enrichment ratio is at most 0.25.

Regarding QRFG, the enrichment ratio is at most 0.25.

As for QEFG, the enrichment ratio was determined as 30.8.

Consider QQFA, for which the enrichment ratio was at most 0.25.

For WQFG, the enrichment ratio is at most 0.25.

As for QQFG, the enrichment ratio was determined as 20.2.

Take YSKV: the enrichment ratio was at most 0.25.

On to PITH, for which the enrichment ratio was at most 0.25.

For YICL, the enrichment ratio was 3.21.

Take AELT: the enrichment ratio was determined as 6.58.

For the variant AEAV, the enrichment ratio was 15.8.

For AEVT, the enrichment ratio is 15.3.

As for AEAT, the enrichment ratio came to 47.1.

On to ADAL, for which the enrichment ratio is at most 0.25.

Turning to AEEV, the enrichment ratio was 2.19.

Take AEFT: the enrichment ratio came out at 6.27.

Take AAAL: the enrichment ratio was determined as 4.97.

Turning to AENT, the enrichment ratio was found to be 10.7.

Take AEYT: the enrichment ratio is 2.16.

For AEYV, the enrichment ratio is at most 0.25.

AEAL: the enrichment ratio amounted to 18.2.

Regarding FMVL, the enrichment ratio was at most 0.25.

With SFSW, the enrichment ratio is at most 0.25.

In the case of TSQR, the enrichment ratio is at most 0.25.

Take MHEF: the enrichment ratio was at most 0.25.

As to INEK, the enrichment ratio is at most 0.25.

As for HTRD, the enrichment ratio is at most 0.25.

For the variant IMKH, the enrichment ratio is at most 0.25.

For GQND, the enrichment ratio was at most 0.25.

Turning to FWMY, the enrichment ratio is at most 0.25.

With RETL, the enrichment ratio is at most 0.25.

As to VEGG, the enrichment ratio is at most 0.25.

On to ECSV, for which the enrichment ratio is at most 0.25.

In the case of IAKM, the enrichment ratio was at most 0.25.

For the variant ANIY, the enrichment ratio came out at 0.312.

On to AEAS, for which the enrichment ratio came to 21.3.

As to AEQY, the enrichment ratio stood at 17.1.

As to ADIY, the enrichment ratio is at most 0.25.

On to AEAM, for which the enrichment ratio turned out to be 5.95.

On to AEAG, for which the enrichment ratio is 7.71.

In the case of AEST, the enrichment ratio came out at 18.4.

As to ARST, the enrichment ratio is at most 0.25.

For the variant AEIY, the enrichment ratio was determined as 14.8.

As for AEQP, the enrichment ratio was at most 0.25.

On to AQST, for which the enrichment ratio stood at 5.3.

With AQQY, the enrichment ratio was at most 0.25.

For MKWE, the enrichment ratio was at most 0.25.

In the case of PDNP, the enrichment ratio is at most 0.25.

Turning to PQPV, the enrichment ratio is at most 0.25.

As to INLG, the enrichment ratio amounted to 2.36.

On to DREC, for which the enrichment ratio is at most 0.25.

VNMC: the enrichment ratio came out at 1.44.

As to AEAN, the enrichment ratio amounted to 28.2.

On to AIWT, for which the enrichment ratio was at most 0.25.

Turning to AEKA, the enrichment ratio is at most 0.25.

For the variant AERY, the enrichment ratio was at most 0.25.

As to AEYM, the enrichment ratio is 3.72.

Turning to AEWT, the enrichment ratio is 22.1.

Regarding AEAI, the enrichment ratio came to 14.2.

For AEAY, the enrichment ratio stood at 39.2.

As to AEYI, the enrichment ratio amounted to 3.12.

As for AEIN, the enrichment ratio was 1.09.

Take AEAW: the enrichment ratio was at most 0.25.

AEDY: the enrichment ratio was at most 0.25.

For ITKR, the enrichment ratio was at most 0.25.

Regarding SVFT, the enrichment ratio was at most 0.25.

Consider VISK, for which the enrichment ratio is at most 0.25.

Regarding LWWA, the enrichment ratio was at most 0.25.

As for NMII, the enrichment ratio was at most 0.25.

Consider TPVN, for which the enrichment ratio was at most 0.25.

Take FWRY: the enrichment ratio was at most 0.25.

As for SCFG, the enrichment ratio is at most 0.25.

On to ITNE, for which the enrichment ratio was at most 0.25.

Turning to TRFM, the enrichment ratio was at most 0.25.

Consider GRSR, for which the enrichment ratio is at most 0.25.

Turning to PKLW, the enrichment ratio was at most 0.25.

Turning to ECFL, the enrichment ratio was at most 0.25.

For the variant NQDT, the enrichment ratio was at most 0.25.

On to AENY, for which the enrichment ratio stood at 5.26.

Take AEYY: the enrichment ratio was at most 0.25.

For AEAA, the enrichment ratio came out at 12.1.

On to AEGY, for which the enrichment ratio was 43.4.

As for AEAD, the enrichment ratio was at most 0.25.

AEYQ: the enrichment ratio was at most 0.25.

Regarding SGEP, the enrichment ratio is at most 0.25.

As for INCT, the enrichment ratio is at most 0.25.

Turning to NFHN, the enrichment ratio was at most 0.25.

As to NMVN, the enrichment ratio is at most 0.25.

DKLH: the enrichment ratio is at most 0.25.

PNLH: the enrichment ratio was at most 0.25.

Turning to ANTI, the enrichment ratio was found to be 11.4.

In the case of ANTE, the enrichment ratio is at most 0.25.

Take ANTG: the enrichment ratio came out at 1.58.

Consider ANTC, for which the enrichment ratio came out at 63.

In the case of ANTD, the enrichment ratio was at most 0.25.

Regarding ANTH, the enrichment ratio is 6.44.

As for ANTA, the enrichment ratio stood at 19.3.

Take ANNK: the enrichment ratio came to 0.253.

Regarding ANTK, the enrichment ratio was at most 0.25.

Consider ANTS, for which the enrichment ratio was 21.1.

ANTR: the enrichment ratio is at most 0.25.

Regarding ANFC, the enrichment ratio was at most 0.25.

On to MYDG, for which the enrichment ratio is at most 0.25.

For the variant PVQS, the enrichment ratio was at most 0.25.

On to RRVW, for which the enrichment ratio is at most 0.25.

With HRAN, the enrichment ratio is at most 0.25.

As for KEHR, the enrichment ratio is at most 0.25.

As to SANM, the enrichment ratio was found to be 9.22.

In the case of NAVG, the enrichment ratio is at most 0.25.

For the variant EVLL, the enrichment ratio is at most 0.25.

With KQMR, the enrichment ratio is at most 0.25.

Consider MDIQ, for which the enrichment ratio worked out at 0.654.

As for YTIQ, the enrichment ratio was at most 0.25.

As for MMIQ, the enrichment ratio is at most 0.25.

Turning to SEFQ, the enrichment ratio worked out at 6.8.

KYIQ: the enrichment ratio is at most 0.25.

Take SEIE: the enrichment ratio was at most 0.25.

As to MEIQ, the enrichment ratio turned out to be 19.4.

STIQ: the enrichment ratio is 14.

For the variant SEIQ, the enrichment ratio is 22.9.

In the case of EGNN, the enrichment ratio was at most 0.25.

For the variant NRRY, the enrichment ratio is at most 0.25.

As to THCI, the enrichment ratio was found to be 7.06.

In the case of ANVR, the enrichment ratio was at most 0.25.

Take HNSH: the enrichment ratio is at most 0.25.

For HYAD, the enrichment ratio is at most 0.25.

LNEM: the enrichment ratio is at most 0.25.

Consider KKNT, for which the enrichment ratio is at most 0.25.

On to SECN, for which the enrichment ratio stood at 23.5.

Take KECN: the enrichment ratio is at most 0.25.

For the variant FCCN, the enrichment ratio was at most 0.25.

As for GTCN, the enrichment ratio worked out at 3.53.

For the variant FQCN, the enrichment ratio is at most 0.25.

Take FNCN: the enrichment ratio was at most 0.25.

Turning to SELN, the enrichment ratio is 8.08.

Turning to GMLN, the enrichment ratio came to 0.729.

Consider GMCN, for which the enrichment ratio was 13.6.

TECN: the enrichment ratio is 60.8.

With SNCN, the enrichment ratio was found to be 7.42.

Consider FECN, for which the enrichment ratio amounted to 13.

Take KSEA: the enrichment ratio was at most 0.25.

On to VGRD, for which the enrichment ratio is at most 0.25.
